From PubChem BioAssay (EPA / NIEHS) come the findings set out here.

Experiment [1] can be described thus: CEETOX_H295R_ESTRONE: CeeTox H295R High-throughput Steroidogenesis Assay for Estrone (AID 2283441).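 For AC50: human adrenal H295R cells prestimulated with forskolin for two days.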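 Note: estrone secreted into medium measured by LC-MS/MS after dansyl derivatization.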 The following applies: actives raise or lower the signal. Summed up: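 H295R cells; 48 h forskolin (10 uM) prestimulation; 48 h compound exposure, 0.1% DMSO final. Medium estrone: MTBE extraction, dansyl derivatization, HPLC-MS/MS. Bidirectional fit vs DMSO.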

Experiment [2] can be described thus: CEETOX_H295R_PROG: CeeTox H295R High-throughput Steroidogenesis Assay for Progesterone (PROG) (AID 2283442).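 For AC50: human H295R adrenal cells primed with 10 µM forskolin before dosing.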 The following applies: actives raise or lower the signal. Summed up: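 Measured analyte is progesterone secreted by H295R cells at 48 h of chemical treatment, following 10 uM forskolin priming. Quantitation used HPLC-MS/MS against a 7-point standard curve; cytotoxicity was checked by MTT absorbance.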

Read-out in experiment [3]: Tumor necrosis factor receptor superfamily member 6 (Homo sapiens) (UniProt P25445)
Description: LTEA_HepaRG_FAS: Life Technologies and Expression Analysis (LTEA) Assay for Fas cell surface death receptor (FAS) using HepaRG (AID 2283447). The note with it: mRNA level, 48 h; actives raise or lower the signal. The procedure, abridged: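 FAS transcript level was measured by TaqMan qRT-PCR against three housekeeping genes after 48 h chemical exposure. Cells were HepaRG, 0.5% DMSO vehicle, with a top concentration of 100 uM and half-log dilutions over eight points, in duplicate.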

Read-out in experiment [4]: Fatty acid synthase (Homo sapiens) (UniProt P49327)
The experiment in a line: LTEA_HepaRG_FASN: Life Technologies and Expression Analysis (LTEA) Assay for Fatty Acid Synthase (FASN) using HepaRG (AID 2283448).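 For AC50: differentiated human HepaRG liver cells in serum-free induction medium.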 The following applies: mRNA level, 48 h; actives raise or lower the signal. The procedure, abridged: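 Transcript-level assay: HepaRG liver cells are treated for 48 h across an eight-point range topping at 100 uM, and FASN mRNA, normalized to three housekeeping genes, is compared with DMSO controls in both directions.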

Read-out in experiment [5]: Cyclin D2 (CCND2), CCND2 (gene 894)
The experiment in a line: LTEA_HepaRG_CCND2: Life Technologies and Expression Analysis (LTEA) Assay for Cyclin D2 (CCND2) using HepaRG (AID 2283449). The note with it: mRNA level, 48 h; actives raise or lower the signal. Summed up: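 Read-out is CCND2 mRNA level measured by qRT-PCR in human HepaRG liver cells and normalised to three housekeeping genes. Chemicals were applied for 48 h at up to 100 uM, with gain or loss fitted relative to 0.5% DMSO.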

Read-out in experiment [6]: catalase (CAT), CAT (gene 847)
Description: LTEA_HepaRG_CAT: Life Technologies and Expression Analysis (LTEA) Assay for catalase (CAT) using HepaRG (AID 2283452).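 For AC50: TaqMan qRT-PCR signal normalized to ACTB GAPDH and POLR2A housekeeping genes.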 The following applies: mRNA level, 48 h; actives raise or lower the signal. Summed up: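 Expression of CAT was quantified by TaqMan qRT-PCR with ACTB/GAPDH/POLR2A normalization after 48 h chemical exposure of HepaRG. Eight-point half-log series, top 100 uM, in 0.5% DMSO; gain or loss fitted against vehicle.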

Read-out in experiment [7]: flavin-containing dimethylaniline monooxygenases 3 (FMO3), FMO3 (gene 2328)
Description: LTEA_HepaRG_FMO3: Life Technologies and Expression Analysis (LTEA) Assay for flavin-containing dimethylaniline monooxygenases 3 (FMO3) using HepaRG (AID 2283453).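 For AC50: differentiated human HepaRG liver cells in serum-free induction medium; FMO3 transcript by TaqMan qRT-PCR normalized to ACTB GAPDH and POLR2A.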 The note with it: mRNA level, 48 h; actives raise or lower the signal. The procedure, abridged:
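HepaRG, 48 h exposure, 8-pt half-log series from 100 uM, 0.5% DMSO vehicle, duplicates; FMO3 transcript by Fluidigm TaqMan qRT-PCR, housekeeping-normalized; gain/loss fit vs DMSO.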

Read-out in experiment [8]: Cytochrome P450 (CYP1A1), CYP1A1 (gene 1543)
Description: LTEA_HepaRG_CYP1A1: Life Technologies and Expression Analysis (LTEA) Assay for Cytochrome P450 (CYP1A1) using HepaRG (AID 2283454). The note with it: mRNA level, 48 h; actives raise or lower the signal. Summed up:
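Using HepaRG cultures with 0.5% DMSO as vehicle, eight-concentration exposures (max 100 uM) lasted 48 h. Transcript levels were measured by TaqMan qRT-PCR and normalized to ACTB, GAPDH and POLR2A.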

Read-out in experiment [9]: Cyclin Dependent Kinase Inhibitor 1A (CDKN1A), CDKN1A (gene 1026)
Description: LTEA_HepaRG_CDKN1A: Life Technologies and Expression Analysis (LTEA) Assay for Cyclin Dependent Kinase Inhibitor 1A (CDKN1A) using HepaRG (AID 2283450). The following applies: mRNA level, 48 h; actives raise or lower the signal. Summed up:
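Gain or loss of CDKN1A transcript is scored by bidirectional fitting against 0.5% DMSO vehicle. Human HepaRG cultures receive chemicals for 48 h across an 8-point series peaking at 100 uM; expression comes from qRT-PCR.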

Read-out in experiment [10]: Cyclin D1 (CCND1), CCND1 (gene 595)
Description: LTEA_HepaRG_CCND1: Life Technologies and Expression Analysis (LTEA) Assay for Cyclin D1 (CCND1) using HepaRG (AID 2283451).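 For AC50: differentiated human HepaRG liver cells in serum-free induction medium; TaqMan qRT-PCR transcript level normalised to ACTB GAPDH and POLR2A housekeeping genes.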 The following applies: mRNA level, 48 h; actives raise or lower the signal. The procedure, abridged: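 Expression change is measured by qRT-PCR in HepaRG cells after 48 h treatment across eight concentrations topping at 100 uM, with duplicate wells and DMSO (0.5%) serving as baseline for bidirectional fitting.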

The source made the active and inactive calls. Rule for the calls: active = hit-call score of the fitted dose curve at least 0.9, where 1 is the maximum; inactive = score below 0.9.

Chain of Fatty acid synthase (Homo sapiens) (P49327 whole entry, looked up): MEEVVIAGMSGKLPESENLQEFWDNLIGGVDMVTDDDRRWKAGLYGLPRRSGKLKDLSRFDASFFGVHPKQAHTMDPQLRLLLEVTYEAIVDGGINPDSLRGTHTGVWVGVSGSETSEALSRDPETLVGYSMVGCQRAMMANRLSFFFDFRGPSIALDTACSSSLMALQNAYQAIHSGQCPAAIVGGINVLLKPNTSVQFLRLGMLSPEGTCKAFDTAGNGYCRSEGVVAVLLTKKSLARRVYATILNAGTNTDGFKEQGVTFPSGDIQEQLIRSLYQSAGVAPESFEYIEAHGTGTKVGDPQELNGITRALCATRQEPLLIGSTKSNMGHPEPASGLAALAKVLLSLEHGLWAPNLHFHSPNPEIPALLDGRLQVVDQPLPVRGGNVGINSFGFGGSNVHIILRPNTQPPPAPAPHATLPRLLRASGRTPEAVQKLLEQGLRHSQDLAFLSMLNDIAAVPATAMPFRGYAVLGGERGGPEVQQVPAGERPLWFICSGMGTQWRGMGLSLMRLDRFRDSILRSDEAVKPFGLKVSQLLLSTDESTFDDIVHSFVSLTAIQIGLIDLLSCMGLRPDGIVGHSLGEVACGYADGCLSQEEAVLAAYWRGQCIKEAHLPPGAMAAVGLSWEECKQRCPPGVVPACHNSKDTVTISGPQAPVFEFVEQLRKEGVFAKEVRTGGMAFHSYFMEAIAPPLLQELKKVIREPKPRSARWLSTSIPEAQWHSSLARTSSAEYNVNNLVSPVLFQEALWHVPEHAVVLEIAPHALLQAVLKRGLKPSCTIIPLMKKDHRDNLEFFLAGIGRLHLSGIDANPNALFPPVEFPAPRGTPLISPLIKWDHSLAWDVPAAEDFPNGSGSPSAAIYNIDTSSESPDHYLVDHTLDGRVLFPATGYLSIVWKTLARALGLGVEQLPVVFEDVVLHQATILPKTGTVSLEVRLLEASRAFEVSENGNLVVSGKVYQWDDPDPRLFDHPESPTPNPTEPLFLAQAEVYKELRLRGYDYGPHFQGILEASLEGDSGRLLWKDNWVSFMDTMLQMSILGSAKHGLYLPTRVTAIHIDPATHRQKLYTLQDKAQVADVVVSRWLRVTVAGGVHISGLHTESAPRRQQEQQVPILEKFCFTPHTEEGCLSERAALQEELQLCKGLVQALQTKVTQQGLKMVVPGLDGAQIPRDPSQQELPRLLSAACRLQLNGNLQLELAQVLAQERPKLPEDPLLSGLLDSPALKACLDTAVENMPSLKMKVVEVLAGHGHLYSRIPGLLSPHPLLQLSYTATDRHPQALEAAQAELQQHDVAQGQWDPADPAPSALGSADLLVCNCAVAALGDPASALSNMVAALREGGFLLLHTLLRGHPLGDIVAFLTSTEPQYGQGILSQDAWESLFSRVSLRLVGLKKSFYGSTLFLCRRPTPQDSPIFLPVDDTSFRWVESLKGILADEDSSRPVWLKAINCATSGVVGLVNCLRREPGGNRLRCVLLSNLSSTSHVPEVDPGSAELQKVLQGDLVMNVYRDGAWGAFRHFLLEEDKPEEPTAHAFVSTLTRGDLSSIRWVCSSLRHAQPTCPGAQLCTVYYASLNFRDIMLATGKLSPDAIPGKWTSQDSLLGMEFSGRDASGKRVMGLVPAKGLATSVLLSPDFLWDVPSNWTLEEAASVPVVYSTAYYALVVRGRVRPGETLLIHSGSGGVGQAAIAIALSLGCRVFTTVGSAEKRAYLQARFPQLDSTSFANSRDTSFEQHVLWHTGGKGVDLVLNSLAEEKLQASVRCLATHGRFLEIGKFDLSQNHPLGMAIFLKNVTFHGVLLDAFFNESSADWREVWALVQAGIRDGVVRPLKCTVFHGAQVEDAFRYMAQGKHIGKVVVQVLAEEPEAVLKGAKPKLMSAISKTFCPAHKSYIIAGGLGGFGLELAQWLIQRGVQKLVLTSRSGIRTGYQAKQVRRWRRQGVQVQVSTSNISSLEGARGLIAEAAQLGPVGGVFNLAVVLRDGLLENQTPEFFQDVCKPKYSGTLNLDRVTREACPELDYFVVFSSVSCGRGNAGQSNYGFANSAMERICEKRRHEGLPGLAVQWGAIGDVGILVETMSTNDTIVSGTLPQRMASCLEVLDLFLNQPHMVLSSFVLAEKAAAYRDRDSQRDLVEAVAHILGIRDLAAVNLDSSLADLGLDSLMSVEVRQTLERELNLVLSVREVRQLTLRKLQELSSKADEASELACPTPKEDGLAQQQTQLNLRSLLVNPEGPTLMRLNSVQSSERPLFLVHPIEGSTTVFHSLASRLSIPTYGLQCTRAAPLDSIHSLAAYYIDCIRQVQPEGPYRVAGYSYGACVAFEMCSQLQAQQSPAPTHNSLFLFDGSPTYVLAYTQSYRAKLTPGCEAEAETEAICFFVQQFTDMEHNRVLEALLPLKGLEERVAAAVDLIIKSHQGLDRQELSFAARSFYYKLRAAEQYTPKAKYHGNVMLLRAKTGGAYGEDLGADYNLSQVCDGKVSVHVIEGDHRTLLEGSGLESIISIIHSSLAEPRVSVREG

As for `Cc1ccc(O)c(C)c1`, the outcome in [1], in experiment [2], in experiment [3], in [4], in [5] and in experiment [6] was inactive. Further, the molecule was classed as inactive in experiment [7] and in [8].
For `ClC1=C(Cl)[C@]2(Cl)[C@@H]3[C@@H]4C[C@@H]([C@H]5O[C@@H]45)[C@@H]3[C@@]1(Cl)C2(Cl)Cl`, the molecule was called inactive in [3], in [4], in experiment [5], in [9], in [10] and in experiment [6]. Moreover, the call in experiment [7] was inactive. Also, the AC50 in experiment [8] is 28.3 µM (active).
Consider `CCOCCOC(C)=O`, for which the outcome in [2], in experiment [3], in experiment [4], in experiment [5], in experiment [9] and in experiment [6] was inactive. Further, in [7], the call was inactive. In experiment [8], the AC50 was 50 µM (active).
Turning to `C[C@]12CCC(=O)C=C1CC[C@@H]1[C@@H]2CC[C@]2(C)C(=O)CC[C@@H]12`, the outcome in experiment [1], in [3], in [10], in experiment [6], in [7] and in [8] was inactive. The AC50 in experiment [2] is 0.271 µM (active); in [4], 82.7 µM (active).
Turning to `O=C(NC(=O)c1c(F)cccc1F)Nc1cc(Cl)c(OC(F)(F)C(F)F)c(Cl)c1`, the outcome in experiment [1], in experiment [2], in experiment [3], in experiment [5] and in experiment [6] was inactive. Moreover, the values for the AC50 in experiment [4], in experiment [7] and in experiment [8] were 50 µM (active), 50 µM (active) and 3.34 µM (active), respectively.
As for `Cc1cc(O)ccc1Cl`, the call in experiment [1], in [2], in [3], in experiment [4], in [6] and in [7] was inactive. The result in [8] was inactive.
Regarding `CCSC(=O)N(CC)C1CCCCC1`, the molecule was classed as inactive in experiment [2], in experiment [3], in experiment [4], in [5], in experiment [9] and in experiment [6]. The molecule was classed as inactive in experiment [7] and in experiment [8].
Consider `CC#Cc1cc(C)nc(Nc2ccccc2)n1`, for which the result in [1], in [2], in experiment [3], in [5] and in [6] was inactive. Besides, the AC50 was 1.83 µM (active) in experiment [4], 13.3 µM (active) in experiment [10], 21.8 µM (active) in experiment [7] and 13.8 µM (active) in experiment [8].
Regarding `NS(=O)(=O)C(F)(F)C(F)(F)C(F)(F)C(F)(F)C(F)(F)C(F)(F)C(F)(F)C(F)(F)F`, the outcome in experiment [1], in [2], in experiment [3] and in experiment [5] was inactive. For the same molecule, the AC50 in experiment [4] was 12.9 µM (active); in experiment [6], 9.12 µM (active); in experiment [7] it was 11.8 µM (active); in experiment [8] it was 13.8 µM (active).
Consider `CCC(=O)O[C@H]1CC[C@H]2[C@@H]3CCC4=CC(=O)CC[C@]4(C)[C@H]3CC[C@]12C`, for which the AC50 in [1] is 1.31 µM (active); in experiment [2] it was 2.65 µM (active); in experiment [8], 13.1 µM (active). Besides, the outcome in experiment [3], in experiment [4], in experiment [5], in experiment [9], in experiment [6] and in [7] was inactive.
Consider `CCC(C)(c1ccc(O)cc1)c1ccc(O)cc1`, for which the call in [3], in experiment [5], in experiment [6], in experiment [7] and in [8] was inactive. Further, the AC50 in experiment [4] is 70.5 µM (active).
On to `C1CC2OC2CC1C1CO1` (stereo unspecified), for which the molecule was classed as inactive in experiment [3], in [4], in experiment [9], in [6], in [7] and in experiment [8].
As to `O=S(=O)(O)C(F)(F)C(F)(F)C(F)(F)C(F)(F)C(F)(F)C(F)(F)F`, the molecule was called inactive in [3], in [4], in [5] and in [7]. Further, the AC50 is 7.16 µM (active) in experiment [6] and 50 µM (active) in experiment [8].
On to `CC(c1ccc(O)cc1)(c1ccc(O)cc1)c1ccc(O)cc1`, for which the AC50 is 91.1 µM (active) in experiment [3]; 32.1 µM (active) in [4]; 50 µM (active) in [6]; 74.5 µM (active) in experiment [7]; 15.8 µM (active) in experiment [8].
Take `CCC(C)c1cc([N+](=O)[O-])cc([N+](=O)[O-])c1O` (stereo unspecified): the AC50 is 2.25 µM (active) in [3]; 1.16 µM (active) in experiment [4]; 1.38 µM (active) in experiment [6]; 2.51 µM (active) in [7]; 85.7 µM (active) in experiment [8].
`CN(C)CCO`: the outcome in experiment [3], in [4], in experiment [5], in experiment [6], in [7] and in experiment [8] was inactive.
For the molecule `CC(C)(c1ccccc1)c1ccc(O)cc1`, the outcome in experiment [3], in experiment [4], in experiment [9], in [10], in experiment [6] and in experiment [7] was inactive. Besides, in experiment [8], the result was inactive.
`Clc1ccc(Cl)cc1`: the call in [3], in [4], in [5], in [6], in [7] and in experiment [8] was inactive.
In the case of `Nn1cnnc1`, the outcome in [3], in experiment [4], in [5], in experiment [6] and in experiment [7] was inactive. Also, the AC50 in [8] is 50 µM (active).
For the molecule `CCCCCCCCCc1ccc(O)cc1`, the molecule was called inactive in [3], in experiment [4], in experiment [5], in [6] and in [7]. In experiment [8], the AC50 was 50 µM (active).
For `COc1ccc(O)c(C(C)(C)C)c1`, the call in experiment [3], in experiment [4], in [5], in experiment [6], in experiment [7] and in experiment [8] was inactive.
Regarding `Cc1ccccc1[N+](=O)[O-]`, the call in experiment [3], in experiment [4], in experiment [9], in experiment [6], in experiment [7] and in experiment [8] was inactive.
On to `CCCCCCOC(=O)c1ccccc1C(=O)OCCCCCC`, for which the outcome in experiment [3], in experiment [4], in experiment [9], in experiment [10], in [6] and in experiment [7] was inactive. The AC50 in experiment [8] is 50 µM (active).
As to `CN(C)c1nc(=O)n(C2CCCCC2)c(=O)n1C`, the outcome in experiment [3], in experiment [4], in experiment [5], in experiment [6] and in experiment [7] was inactive. In experiment [8], the AC50 is 50 µM (active).
With `ClC1=C(Cl)[C@]2(Cl)[C@@H]3[C@@H](Cl)[C@H]4O[C@H]4[C@@H]3C1(Cl)C2(Cl)Cl`, the molecule was classed as inactive in [3], in [4], in experiment [10], in experiment [6] and in experiment [7]. The AC50 in experiment [8] was 50 µM (active).

By AC50 is commonly meant the concentration giving half of the maximal activity seen.
